# An excerpt weighted towards active compounds, which were near 14% of everything screened.
# Shiga toxin inh: A qHTS for Small Molecule Inhibitors of Shiga Toxin; inhibition, % at 38.7 µM; Vero cells, Shiga toxin protein synthesis inhibition reporter; AID 2315, 2010; hit rate 9.2% among 290,000; in the data active means inhibition mostly above about 28%, no sharp cut-off; inactive means mostly below about 43%; further: 0% is about no effect
# NS1 function inh: qHTS Assay for Inhibitors of Influenza NS1 Protein Function. Potency, µM (doses to about 46.1 µM), for inactives: top-dose activity, positive = more growth. hit rate 0.4% among 270,000. AID 2326, 2010; calls by dose curve; further: potency means the concentration at half of the fitted maximal effect; actives are rising curves; nearly all actives have a fitted effect of over 50% in size
#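 Read-out: OD600 growth recovery of NS1-expressing budding yeast. Cells grown overnight at 30C in -URA glucose medium, washed, resuspended and diluted 1:100 in 2% galactose assay medium, pH 6.0. Same strain lacking NS1 served as positive control.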
# CHX counter: Cycloheximide Counterscreen for Small Molecule Inhibitors of Shiga Toxin; hit rate 12% among 300,000; cell reporter, cycloheximide protein synthesis inhibition counterscreen; AID 2314, 2010; max response, %; in the data active means max response mostly above about 13%, no sharp cut-off; inactive means mostly below about 14%; further: read at 38.3 µM for the half of the compounds with a filed dose; 0% is about no effect
# LmPK inhibitor: qHTS Assay for Inhibitors of Leishmania Mexicana Pyruvate Kinase (LmPK); Q27686; purified LmPK, Kinase-Glo ATP luminescence, 1 h; hit rate 0.37% among 290,000; Potency, µM (series often up to 57.5 µM), for inactives: at the top dose activity change, negative = inhibition, usual class: inhibitors; further: potency means the concentration at half of the fitted maximal effect; on the % scale 0 is the no-effect control and ±100 the full control effect
# Target sequence (Q27686 whole entry, looked up): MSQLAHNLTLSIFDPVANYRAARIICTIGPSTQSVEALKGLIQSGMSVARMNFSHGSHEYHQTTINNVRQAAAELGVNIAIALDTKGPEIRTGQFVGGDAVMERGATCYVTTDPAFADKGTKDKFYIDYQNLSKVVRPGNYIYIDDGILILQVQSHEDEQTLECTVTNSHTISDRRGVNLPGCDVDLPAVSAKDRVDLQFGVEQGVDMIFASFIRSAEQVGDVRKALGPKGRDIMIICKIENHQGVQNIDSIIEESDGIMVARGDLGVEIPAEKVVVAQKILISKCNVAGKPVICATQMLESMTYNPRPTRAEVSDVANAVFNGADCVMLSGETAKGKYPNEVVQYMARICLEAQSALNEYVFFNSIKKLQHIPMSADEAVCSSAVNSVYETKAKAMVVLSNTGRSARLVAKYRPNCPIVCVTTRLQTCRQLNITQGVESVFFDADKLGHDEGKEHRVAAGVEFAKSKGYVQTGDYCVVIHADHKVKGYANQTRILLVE
#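 qHTS format; LmPK 0.1 nM; substrates PEP 0.5 mM and ADP 0.1 mM. One-hour room-temperature incubation, then coupled luciferase luminescence; 0.5 nM enzyme wells mark activation.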
# Giardia FBPA inh: qHTS Assay for Inhibitors of Fructose-1,6-bisphosphate Aldolase from Giardia Lamblia; Potency, µM (highest dose often 59.6 µM), inactives show at the top dose activity, negative = inhibition, most hits filed as inhibitors; purified Giardia FBPA; A8B2U2; hit rate 0.71% among 290,000; further: potency means the concentration at half of the fitted maximal effect; on the % scale 0 is the no-effect control and ±100 the full control effect; nearly all actives have a fitted effect of over 55% in size
#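 Giardia FBPA (40 nM reagent) was preincubated 10 min at RT with compound (up to 57.5 uM final), then substrate plus GAPDH/TPI/NAD/arsenate coupling system with diaphorase/resazurin was added; resorufin fluorescence (525/598 nm) was read after 20 min.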
# Starred values were filed as active, the others as inactive; ? = inconclusive; . = not tested or not shown; [ ] = remark or other dose. Unless noted, the call rests on the fitted dose curve; in most records, active means well fitted curve in the direction sought with a large enough effect; inconclusive means small, poorly fitted or top-dose-only effect, or another doubt; inactive means no such curve, though single readings can be large; an effect the other way counts as inactive or inconclusive.
SMILES,Shiga toxin inh,NS1 function inh,CHX counter,LmPK inhibitor,Giardia FBPA inh
N#Cc1nc(COc2ccccc2F)oc1NCCc1ccccc1,57*,-113%,27*,6%,-5%
COc1ccc(Nc2nc(-c3sc(N)nc3C)cs2)cc1,56*,?,25*,-8%,-24%
CCCCCCCCCCCCCCCCCCO,-2,.,-1,.,4%
Cc1ccccc1N(CC(=O)NCCSc1ccccn1)S(=O)(=O)c1ccccc1,-13,-5%,-2,4%,0%
Cc1cn(-c2ccc(Br)cc2)[nH]c1=O,64*,-3%,39*,-3%,14%
Cc1csc(NC(=O)CCN2C(=O)c3ccccc3S2(=O)=O)n1,55*,-10%,16,0%,-4%
CC(C)N1CCC(NC(=O)Nc2ccc3c(c2)OCO3)CC1,28,6%,29*,3%,-4%
Cc1cc2cc(OCc3ccccc3)ccc2n1C,31*,27%,25*,0%,4%
Cc1ccccc1-n1ncc(C(C)NC(=O)c2ccccc2)c1C (configuration not stated),44,2%,35*,-2%,4%
Cc1c(C=O)c2cc(OCc3ccccc3)ccc2n1C,70*,-32%,39*,1%,0%
CCCCN(C(=O)c1cc(=O)[nH]c2ccccc12)c1c(N)n(CCCC)c(=O)[nH]c1=O,-3,0%,-3,-1%,-2%
O=C(NNC(=O)C1C2C=CC(C2)C1C(=O)O)c1ccccc1 (configuration not stated),101*,-11%,39*,-5%,7%
COc1ccc(S(=O)(=O)N2N=C(c3ccc(NS(C)(=O)=O)cc3)CC2c2ccco2)cc1 (configuration not stated),23,.,6,7%[11.5 µM],-2%
COc1ccc(C(=O)Nc2cccnc2Sc2ccc(Cl)cc2)cc1,47*,-4%,27*,1%,-4%
O=C(Cl)COCc1ccccc1,-5,.,-6,.,0%
O=C(O)[C@@H]1[C@@H](C(=O)Nc2ncccn2)[C@@H]2C=C[C@@H]1O2,.,-3%,.,.,.
COc1ccc(C2NN=C(c3ccc(C)cc3)S2)cc1OC (configuration not stated),92*,.,38*,3%,-6%
O=C(O)c1cccc(-c2nnn(Cc3ccccc3Cl)n2)c1,96*,-8%,41*,-9%,?
CCCC[C@@H]1C[C@H]1C(NC(=O)c1ccccc1)c1ccc(Cl)cc1 (some centres not stated),.,.,.,.,5%
N#Cc1ccc(OCC(O)CN2CCN(c3ncc(C(F)(F)F)cc3Cl)CC2)cc1 (configuration not stated),-4,-18%,-2,-6%,4%
O[C@@H]1CN(C2CCCCC2)CC[C@H]1N1CCN(CCc2ccccc2)CC1,.,-4%,-3,-1%,0%
Cc1cc(C)cc(N(C(=O)c2ccccn2)C(C(=O)NC2CCCCC2)c2ccncc2)c1 (configuration not stated),-5,14%,-8,0%,0%
O=C(Nc1ccccc1)OCC(CN1CCCCC1)OC(=O)Nc1ccccc1 (configuration not stated),-5,.,-1,.,-10%
CCCCC[C@H](O)/C=C/[C@@H]1[C@H](C/C=C\CCCC(=O)O)[C@@H](O)C[C@H]1O,.,.,.,.,1%
CCc1ccc(NS(=O)(=O)c2ccc3oc(=O)ccc3c2)cc1,37,-31%,-4,-3%,-7%
SMILES,Shiga toxin inh,NS1 function inh,CHX counter,LmPK inhibitor,Giardia FBPA inh
CCC(C)(C)NC(=O)C1CCCN(S(=O)(=O)c2ccc3c(c2)CC(C)N3C(=O)C2CC2)C1 (configuration not stated),-4,-12%,12,1%,3%
O=C(c1csc(Nc2cccc3ccccc23)n1)N1CCCC1,-3,-36%,8,3%,?
COc1ccc(-c2ccc3c(N)c(C(=O)Nc4cccc(C)c4)sc3n2)cc1,17,.,43*,.,.
COc1cc2ccc([C@H](C)NCC#N)cc2cc1OC,.,-7%,.,.,.
CCOC(=O)N1CCN(C(=O)CSCC(=O)Nc2nc(-c3cccs3)cs2)CC1,11,0%,-1,2%,-8%
C/C(=N\Nc1nncc2ccccc12)c1ccc(OCC(=O)N(C)C)cc1,138*,-11%,44*,5%,-23%
CC1CN(C(=O)c2cc(S(=O)(=O)N(C)c3ccc(F)cc3)ccc2Cl)CC(C)O1 (configuration not stated),-12,20%,6,0%,.
O=C(Nc1cccc(O)c1)c1ccc(S(=O)(=O)N2CCCCCC2)cc1,52*,10%,18*,6%,8%
COc1ccc(/C=N/N2C(C)CCCC2C)cc1OC (configuration not stated),19,6%,6,3%,7%
O=C(Oc1ccc2ccccc2c1)c1cncc(Br)c1,-13,10%,2,4%,3%
CCNS(=O)(=O)c1ccc(NC(=O)Nc2ccccc2OC)cc1,4,2%,9.5*,4%,-3%
COC(=O)c1ccc(N=NN2CCCCC2)cc1,127*,-13%,38*,-17%,4%
O=[N+]([O-])c1ccc(-n2cc(-c3ccccc3)nn2)cc1,11,2%,14*,10%,14%
Cc1ccc(-c2csc(CC(N)=O)n2)cc1,66*,.,31*,2%,5%
COc1ccc(OCc2cc(C(=O)N(C)Cc3cc(C4CC4)n[nH]3)no2)c(Cl)c1,138*,-14%,40*,-3%,?
O=C(Cc1ccccc1F)Nc1nc(-c2ccc(F)cc2)cs1,64*,-36%,26*,-2%,3%
CCn1nnc(NC(=O)c2ccco2)n1,5,7%,6,1%,3%
COc1ccc(C(=O)NC(=S)N2CCCCC2)cc1,40*,?,19*,1%,-5%
Cc1ccc(Cn2c(=S)[nH]c3ccc(N4CCOCC4)cc3c2=O)o1,27,?,16*,5%,?
COC(=O)Cn1c(=O)cnc2ccccc21,-2,0%,-1,0%,5%
COc1cccc(NC(=O)C(NCCc2ccc(S(N)(=O)=O)cc2)c2ccccc2)c1 (configuration not stated),3,5%,-2,4%,6%
COc1ccc(-c2cc(C(=O)NCCCN3CCOCC3)c3cc(C(C)C)ccc3n2)cc1,-5,-1%,17,-2%,5%
Nc1nc(-c2ccc3ccccc3c2)cc(-c2cc(-c3ccc4ccccc4c3)nc(N)n2)n1,.,0%,.,.,.
CCCC(=O)Nc1ccc(NC(=O)c2cccc(OC)c2)nc1,119*,-7%,33*,?,4%
COCCOC(=O)c1[nH]c2c(c1C)C(=O)CC(c1ccc(F)cc1)C2 (configuration not stated),25,-46%,-8,4%,0%
SMILES,Shiga toxin inh,NS1 function inh,CHX counter,LmPK inhibitor,Giardia FBPA inh
Cc1ccc(NC(=O)CSc2ncc3ccccn23)cc1,70*,1%,28*,-2%,-16%
COc1ccc2nc(N3CCOCC3)cc(C)c2c1,61*,-2%,33*,0%,3%
CN(C)/C=N/c1ncc(C(=O)c2ccc(Cl)cc2)s1,58*,-2%,43*,-15%,-6%
CN(C)CCCOc1ccc2c(c1)Sc1ccccc1CC2=O,23,13%,21*,-1%,?
NS(=O)(=O)c1cccc(NC(=O)CCCC2CCCCC2)c1,60*,8%,14,-1%,12%
NS(=O)(=O)c1ccc(NC(=O)Nc2ccc(S(N)(=O)=O)cc2)cc1,1,0%,-1,-4%,2%

# Screens from PubChem.
